# Results published in PubChem BioAssay (EPA / NIEHS).
# The source made the active and inactive calls. Rule for the calls: active = hit-call score of the fitted dose curve at least 0.9, where 1 is the maximum; inactive = score below 0.9.
# Legend:
# [1] = ATG_CRE_CIS: Attagene CIS-FACTORIAL HepG2 Assay for human cAMP Responsive Element (CRE) binding protein 3 (AID 2282926); details: HepG2 CRE cis-reporter, Attagene multiplexed mRNA; actives raise or lower the signal
# How it was run: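 Multiplexed transcription-unit reporters transfected into HepG2; 24 h dosing; RT-PCR/capillary electrophoresis fluorescence read-out; bidirectional fit vs DMSO.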
# [2] = target: CCAAT/enhancer-binding protein beta (Homo sapiens) (UniProt P17676); assay: ATG_C_EBP_CIS: Attagene CIS-FACTORIAL HepG2 Assay for human CCAAT/Enhancer Binding Protein (C/EBP) beta (AID 2282927); details: HepG2 Attagene cis-factorial transcription factor reporter; actives raise or lower the signal
# How it was run: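 Endogenous transcription factor activity in human liver HepG2 cells is inferred from induction of a CEBPB-linked reporter mRNA. Exposure lasts 24 h; activity is fitted in both directions relative to DMSO.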
# [3] = ATG_CMV_CIS: Attagene CIS-FACTORIAL HepG2 Assay for human CMV (Internal Marker) (AID 2282928); details: HepG2 CMV promoter reporter, transcription factor profiling; actives raise or lower the signal;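 note: endpoint acts as a background internal control marker rather than a target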
# How it was run: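 Endogenous transcription factor activity read in HepG2 via transfected cis-promoter reporter units. After 24 h dosing, reporter mRNA measured by RT-PCR/capillary electrophoresis; gain or loss of signal fit relative to DMSO.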
# [4] = ATG_DR4_LXR_CIS: Attagene CIS-FACTORIAL HepG2 Assay for human Liver X Receptor (LXR), DR4 submotif (AID 2282929); details: HepG2 Attagene DR4 cis-reporter, mRNA transcription; AC50: actives raise or lower the signal unless noted; outcome: actives raise or lower the signal unless noted
# How it was run: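 Endogenous factor activity at a DR4 cis-element is read as reporter mRNA in transiently transfected HepG2 cells. Exposure lasts 24 h; transcripts are amplified, fluorescently labelled and sized by capillary electrophoresis, with DMSO as baseline.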
# [5] = target: Aryl hydrocarbon receptor (Homo sapiens) (UniProt P35869); assay: ATG_Ahr_CIS: Attagene CIS-FACTORIAL HepG2 Assay for human Aryl Hydrocarbon Receptor (Ahr) (AID 2282930); details: HepG2 AhR cis-factorial reporter transcription; actives raise or lower the signal
# How it was run: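 Transient MRTU transfection of HepG2 → 24 h compound exposure → total RNA, oligo(dT) RT → PCR, 6-FAM extension, HpaI cut → CE fluorescence. DMSO = baseline; bidirectional curve fit.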
# [6] = ATG_AP_1_CIS: Attagene CIS-FACTORIAL HepG2 Assay for human Activator Protein 1 (AP-1) (AID 2282931); details: HepG2 Attagene cis-factorial AP-1 reporter mRNA; actives raise or lower the signal
# How it was run: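 Fluorescence of labelled PCR fragments separated by capillary electrophoresis gives reporter mRNA levels. HepG2 with transfected cis-regulated reporter units, 24 h exposure; DMSO serves as baseline for bidirectional curve fits.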
# [7] = ATG_AP_2_CIS: Attagene CIS-FACTORIAL HepG2 Assay for human Activator Protein 2 (AP-2) (AID 2282932); details: HepG2 AP-2 cis-reporter, Attagene transcription factor profiling; AC50: actives raise or lower the signal unless noted; outcome: actives raise or lower the signal unless noted
# How it was run: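 Step one: transient transfection of HepG2 with reporter transcription units. Step two: 24 h chemical exposure. Step three: RNA extraction, RT-PCR, labelled fragment analysis by capillary electrophoresis; DMSO serves as baseline.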
# [8] = ATG_BRE_CIS: Attagene CIS-FACTORIAL HepG2 Assay for human Bone Morphogenetic Protein (BMP) Response Element (BRE) (AID 2282933); details: HepG2 BMP response element reporter, Attagene transcription factor profiling; actives raise or lower the signal
# How it was run: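 Fluorescence-labelled reporter cDNA fragments, separated by capillary electrophoresis, gave the signal for this component of a 52-readout multiplex. HepG2 cells were transfected, exposed to chemicals for 24 h, and compared with DMSO using bidirectional fitting.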
# [9] = target: Retinoic acid receptor alpha (Homo sapiens) (UniProt P10276); assay: ATG_DR5_RAR_CIS: Attagene CIS-FACTORIAL HepG2 Assay for human Retinoic Acid Receptor Alpha (RARE), DR5 submotif (AID 2282934); details: HepG2 Attagene cis-factorial RARE DR5 reporter, mRNA; actives raise or lower the signal;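 for AC50: reporter responds to endogenous RAR alpha beta and gamma in HepG2 not RARA alone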
# How it was run: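 Transient MRTU transfection of HepG2; 24 h compound treatment; TriZol RNA, oligo(dT) RT, PCR, FAM labelling, capillary electrophoresis. Bidirectional fit vs DMSO. Endogenous TF activity at DR5 RARE.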
# [10] = target: Transcription factor E2F1 (Homo sapiens) (UniProt Q01094); assay: ATG_E2F_CIS: Attagene CIS-FACTORIAL HepG2 Assay for human E2F Transcription Factor 1 (AID 2282935); details: HepG2 Attagene cis-reporter, E2F reporter RNA transcripts; actives raise or lower the signal
# How it was run: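 Total RNA from 24 h-treated, reporter-transfected HepG2 cells undergoes DNase I treatment, oligo(dT) reverse transcription, PCR and 6-FAM primer extension before capillary electrophoresis.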
# [11] = ATG_E_Box_CIS: Attagene CIS-FACTORIAL HepG2 Assay for human Enhancer Box (E-box) (AID 2282936); details: HepG2 E-box cis-reporter transcription, actives raise or lower the signal
# How it was run: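 DMSO served as negative control and baseline for bidirectional fitting. Human hepatoma HepG2 cells, transiently transfected with cis-reporter constructs, were dosed 24 h; reporter mRNA read by RT-PCR and capillary electrophoresis.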
# Chain of Retinoic acid receptor alpha (Homo sapiens) (P10276 whole entry, looked up): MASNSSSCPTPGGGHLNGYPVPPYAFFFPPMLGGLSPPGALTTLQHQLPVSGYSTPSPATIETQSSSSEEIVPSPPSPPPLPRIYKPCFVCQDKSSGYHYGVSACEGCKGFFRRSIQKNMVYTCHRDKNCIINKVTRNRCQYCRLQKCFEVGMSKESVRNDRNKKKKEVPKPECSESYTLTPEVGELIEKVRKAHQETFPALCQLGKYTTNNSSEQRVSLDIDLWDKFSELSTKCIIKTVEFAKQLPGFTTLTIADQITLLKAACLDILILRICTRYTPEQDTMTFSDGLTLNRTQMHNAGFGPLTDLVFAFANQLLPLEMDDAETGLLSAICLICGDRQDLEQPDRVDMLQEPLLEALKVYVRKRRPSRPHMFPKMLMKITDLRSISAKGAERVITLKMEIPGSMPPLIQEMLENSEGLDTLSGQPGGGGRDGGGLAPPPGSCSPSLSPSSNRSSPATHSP
# Chain of CCAAT/enhancer-binding protein beta (Homo sapiens) (P17676 whole entry, looked up): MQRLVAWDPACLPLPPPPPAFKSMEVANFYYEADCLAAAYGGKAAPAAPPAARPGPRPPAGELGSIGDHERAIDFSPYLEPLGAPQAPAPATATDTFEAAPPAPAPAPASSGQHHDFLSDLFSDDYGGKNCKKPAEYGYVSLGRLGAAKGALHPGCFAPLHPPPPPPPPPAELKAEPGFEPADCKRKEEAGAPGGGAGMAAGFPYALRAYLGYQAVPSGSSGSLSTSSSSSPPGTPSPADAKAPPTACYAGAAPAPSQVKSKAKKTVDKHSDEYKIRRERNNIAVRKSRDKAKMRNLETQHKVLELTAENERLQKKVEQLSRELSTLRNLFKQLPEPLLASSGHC
# Chain of Transcription factor E2F1 (Homo sapiens) (Q01094 whole entry, looked up): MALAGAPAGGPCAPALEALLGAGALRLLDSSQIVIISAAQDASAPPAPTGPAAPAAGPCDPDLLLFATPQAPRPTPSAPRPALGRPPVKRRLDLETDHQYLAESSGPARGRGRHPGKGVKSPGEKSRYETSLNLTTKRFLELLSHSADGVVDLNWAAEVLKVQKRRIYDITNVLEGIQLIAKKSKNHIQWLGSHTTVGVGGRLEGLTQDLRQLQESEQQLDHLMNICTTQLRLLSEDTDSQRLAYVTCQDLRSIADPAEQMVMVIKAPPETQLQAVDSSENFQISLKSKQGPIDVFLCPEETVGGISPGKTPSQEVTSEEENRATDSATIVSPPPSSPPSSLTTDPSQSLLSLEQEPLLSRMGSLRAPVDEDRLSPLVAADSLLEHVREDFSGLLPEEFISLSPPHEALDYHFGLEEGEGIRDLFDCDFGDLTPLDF
# Chain of Aryl hydrocarbon receptor (Homo sapiens) (P35869 whole entry, looked up): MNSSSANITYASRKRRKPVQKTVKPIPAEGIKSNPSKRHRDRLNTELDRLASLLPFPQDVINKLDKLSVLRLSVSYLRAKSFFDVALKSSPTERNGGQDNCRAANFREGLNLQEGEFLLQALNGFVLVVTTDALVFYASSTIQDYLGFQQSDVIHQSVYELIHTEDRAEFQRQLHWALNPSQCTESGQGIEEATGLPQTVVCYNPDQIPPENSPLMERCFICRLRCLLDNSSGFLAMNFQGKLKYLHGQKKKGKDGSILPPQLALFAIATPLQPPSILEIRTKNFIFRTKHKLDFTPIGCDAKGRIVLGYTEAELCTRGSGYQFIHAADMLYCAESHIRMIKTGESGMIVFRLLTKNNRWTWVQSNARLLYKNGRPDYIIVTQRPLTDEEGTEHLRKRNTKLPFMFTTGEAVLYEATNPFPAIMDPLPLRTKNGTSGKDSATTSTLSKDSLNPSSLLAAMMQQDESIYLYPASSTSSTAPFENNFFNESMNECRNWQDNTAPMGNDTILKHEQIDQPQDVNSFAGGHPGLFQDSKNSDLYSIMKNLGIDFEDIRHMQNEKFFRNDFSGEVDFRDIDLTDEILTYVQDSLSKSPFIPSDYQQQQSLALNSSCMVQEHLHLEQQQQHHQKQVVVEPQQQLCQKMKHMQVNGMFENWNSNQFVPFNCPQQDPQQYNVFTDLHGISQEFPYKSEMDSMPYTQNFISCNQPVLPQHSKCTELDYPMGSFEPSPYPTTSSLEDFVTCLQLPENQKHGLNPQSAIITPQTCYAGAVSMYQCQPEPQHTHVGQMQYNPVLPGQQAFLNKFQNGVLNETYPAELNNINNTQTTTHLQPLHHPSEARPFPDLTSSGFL
smiles,measurement,setting,value
CC1=CC(=O)c2ccccc2C1=O,outcome,[1],inactive
same,outcome,[2],inactive
same,outcome,[3],inactive
same,outcome,[4],inactive
same,AC50,[5],1.4 µM (active)
same,outcome,[6],inactive
same,outcome,[7],inactive
same,outcome,[8],inactive
same,outcome,[9],inactive
same,outcome,[10],inactive
same,AC50,[11],6.91 µM (active)
COC1=CC(=O)C[C@@H](C)[C@]12Oc1c(Cl)c(OC)cc(OC)c1C2=O,AC50,[1],130 µM (active)
same,outcome,[2],inactive
same,AC50,[3],138 µM (active)
same,outcome,[4],inactive
same,outcome,[5],inactive
same,outcome,[6],inactive
same,outcome,[7],inactive
same,outcome,[8],inactive
same,outcome,[9],inactive
same,outcome,[10],inactive
C=CC(=O)OCCC(F)(F)C(F)(F)C(F)(F)C(F)(F)C(F)(F)C(F)(F)F,outcome,[1],inactive
same,outcome,[2],inactive
same,outcome,[3],inactive
same,outcome,[4],inactive
same,outcome,[5],inactive
same,outcome,[6],inactive
same,outcome,[7],inactive
same,outcome,[8],inactive
same,outcome,[9],inactive
same,outcome,[10],inactive
same,outcome,[11],inactive
O=CC(F)(F)C(F)(F)C(F)(F)F,outcome,[1],inactive
same,outcome,[2],inactive
same,outcome,[3],inactive
same,outcome,[4],inactive
same,outcome,[5],inactive
same,outcome,[6],inactive
same,outcome,[7],inactive
same,outcome,[8],inactive
same,outcome,[9],inactive
same,outcome,[10],inactive
same,outcome,[11],inactive
CC(C)[C@@H]1CC[C@@H](C)C[C@H]1O,outcome,[1],inactive
same,outcome,[2],inactive
same,outcome,[3],inactive
same,outcome,[4],inactive
same,outcome,[5],inactive
same,outcome,[6],inactive
same,outcome,[7],inactive
same,outcome,[8],inactive
same,outcome,[9],inactive
same,outcome,[10],inactive
O=C(c1cc(O)c(O)c(O)c1)c1ccc(O)c(O)c1O,outcome,[1],inactive
same,outcome,[2],inactive
same,outcome,[3],inactive
same,outcome,[4],inactive
same,AC50,[5],36 µM (active)
same,outcome,[6],inactive
same,outcome,[7],inactive
same,AC50,[8],4.01 µM (active)
same,outcome,[9],inactive
same,outcome,[10],inactive
same,outcome,[11],inactive
CCCCCCCCCCCC(=O)NCCCN(C)C,AC50,[1],20.3 µM (active)
same,outcome,[2],inactive
same,outcome,[3],inactive
same,outcome,[4],inactive
same,outcome,[5],inactive
same,outcome,[6],inactive
same,outcome,[7],inactive
same,AC50,[8],17.6 µM (active)
same,outcome,[9],inactive
same,outcome,[10],inactive
CCOC=C(C(=O)OCC)C(=O)OCC,outcome,[1],inactive
same,outcome,[2],inactive
same,outcome,[3],inactive
same,outcome,[4],inactive
same,outcome,[5],inactive
same,outcome,[6],inactive
same,outcome,[7],inactive
same,outcome,[8],inactive
same,outcome,[9],inactive
same,outcome,[10],inactive
same,outcome,[11],inactive
NNc1nc(-c2ccc([N+](=O)[O-])cc2)cs1,outcome,[1],inactive
same,outcome,[2],inactive
same,outcome,[3],inactive
same,outcome,[4],inactive
same,outcome,[5],inactive
same,AC50,[6],10.6 µM (active)
same,outcome,[7],inactive
same,AC50,[8],18.3 µM (active)
same,outcome,[9],inactive
same,outcome,[10],inactive
same,outcome,[11],inactive
O=S(=O)(c1ccc(OCc2ccccc2)cc1)c1ccccc1O,AC50,[1],14.9 µM (active)
same,AC50,[2],23.1 µM (active)
same,AC50,[3],51.6 µM (active)
same,AC50,[4],33.4 µM (active)
same,AC50,[5],46.8 µM (active)
same,outcome,[6],inactive
same,outcome,[7],inactive
same,outcome,[8],inactive
same,AC50,[9],31.7 µM (active)
same,outcome,[10],inactive
same,outcome,[11],inactive
O=C(O)CCC(F)(F)C(F)(F)C(F)(F)C(F)(F)C(F)(F)C(F)(F)F,outcome,[1],inactive
same,outcome,[2],inactive
same,outcome,[3],inactive
same,AC50,[4],100 µM (active)
same,outcome,[5],inactive
same,outcome,[6],inactive
same,outcome,[7],inactive
same,outcome,[8],inactive
same,AC50,[9],51 µM (active)
same,outcome,[10],inactive
same,outcome,[11],inactive
CCCCCCCCCCCCCCCCCC[N+](C)(C)Cc1ccccc1,outcome,[1],inactive
same,AC50,[2],75.8 µM (active)
same,outcome,[3],inactive
same,AC50,[4],12.8 µM (active)
same,AC50,[5],12.3 µM (active)
same,outcome,[6],inactive
same,AC50,[7],88.1 µM (active)
same,AC50,[8],4.38 µM (active)
same,outcome,[9],inactive
same,AC50,[10],12.8 µM (active)
CCc1cccc(CC)c1NC(=O)C(=O)O,outcome,[1],inactive
same,outcome,[2],inactive
same,outcome,[3],inactive
same,outcome,[4],inactive
same,outcome,[5],inactive
same,outcome,[6],inactive
same,outcome,[7],inactive
same,outcome,[8],inactive
same,outcome,[9],inactive
same,outcome,[10],inactive
same,outcome,[11],inactive
COC(=O)C(F)(F)C(F)(F)C(F)(F)C(F)(F)C(F)(F)F,outcome,[1],inactive
same,outcome,[2],inactive
same,outcome,[3],inactive
same,outcome,[4],inactive
same,outcome,[5],inactive
same,outcome,[6],inactive
same,outcome,[7],inactive
same,outcome,[8],inactive
same,outcome,[9],inactive
same,outcome,[10],inactive
CC(C)(C)c1ccc(CCC=O)cc1,outcome,[1],inactive
same,outcome,[2],inactive
same,outcome,[3],inactive
same,outcome,[4],inactive
same,outcome,[5],inactive
same,outcome,[6],inactive
same,outcome,[7],inactive
same,outcome,[8],inactive
same,AC50,[9],72.3 µM (active)
same,outcome,[10],inactive
same,outcome,[11],inactive
COc1ccccc1NC(=O)c1cc2ccccc2cc1O,AC50,[1],31.6 µM (active)
same,outcome,[2],inactive
same,AC50,[3],100 µM (active)
same,AC50,[4],41.9 µM (active)
same,AC50,[5],0.0553 µM (active)
same,outcome,[6],inactive
same,outcome,[7],inactive
same,AC50,[8],26.1 µM (active)
same,outcome,[9],inactive
same,outcome,[10],inactive
O=C(O)CN(CCCN(CC(=O)O)CC(=O)O)CC(=O)O,outcome,[1],inactive
same,outcome,[2],inactive
same,outcome,[3],inactive
same,AC50,[4],6.63 µM (active)
same,outcome,[5],inactive
same,outcome,[6],inactive
same,outcome,[7],inactive
same,outcome,[8],inactive
same,outcome,[9],inactive
same,outcome,[10],inactive
same,outcome,[11],inactive
C=CC(=O)OCCC(F)(F)C(F)(F)C(F)(F)C(F)(F)C(F)(F)C(F)(F)C(F)(F)C(F)(F)F,outcome,[1],inactive
same,outcome,[2],inactive
same,outcome,[3],inactive
same,outcome,[4],inactive
same,outcome,[5],inactive
same,outcome,[6],inactive
same,outcome,[7],inactive
same,outcome,[8],inactive
same,AC50,[9],15.2 µM (active)
same,outcome,[10],inactive
COCN(COC)c1nc(N(COC)COC)nc(N(COC)COC)n1,outcome,[1],inactive
same,outcome,[2],inactive
same,outcome,[3],inactive
same,outcome,[4],inactive
same,outcome,[5],inactive
same,outcome,[6],inactive
same,outcome,[7],inactive
same,outcome,[8],inactive
same,outcome,[9],inactive
same,outcome,[10],inactive
same,outcome,[11],inactive
CCCCCCCCC(C)=O,outcome,[1],inactive
same,outcome,[2],inactive
same,outcome,[3],inactive
same,outcome,[4],inactive
same,outcome,[5],inactive
same,outcome,[6],inactive
same,outcome,[7],inactive
same,outcome,[8],inactive
same,outcome,[9],inactive
same,outcome,[10],inactive
NCCN,outcome,[1],inactive
same,outcome,[2],inactive
same,outcome,[3],inactive
same,outcome,[4],inactive
same,outcome,[5],inactive
same,outcome,[6],inactive
same,outcome,[7],inactive
same,outcome,[8],inactive
same,outcome,[9],inactive
same,outcome,[10],inactive
same,outcome,[11],inactive
